Data on 36 compounds can be found in PubChem BioAssay (NCI).

This is part of a sample that, as a whole, favours compounds with a hit. Of some 83,000 tested, about 20% had one in any assay.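 In brief: 96-well plates, 48 h treatment, single concentration, percent growth endpoint.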 Active and inactive are the calls of the source. How the source made its calls: active means growth percent below 10; inactive means the rest.

The test system of this experiment is U251 CNS. Nature of the experiment: NCI-60 one-dose screen, 48 h (100 = growth as untreated, 0 = no growth, -100 = all killed). As to conditions: 10 µM unless noted.
In the case of `O=C1C(Cl)=C(NCCCCCCNC2=C(Cl)C(=O)c3ccccc3C2=O)C(=O)c2ccccc21`, the growth was 89.9% (inactive).
Under `CCCC/C=C/[C@@H]1C[C@H]1CCO` stands 101% (inactive); under `C=C(C)[C@@H]1CC[C@]2(CO)CC[C@]3(C)[C@H](CC[C@@H]4[C@@]5(C)CC[C@H](NCO)C(C)(C)[C@@H]5CC[C@]43C)[C@@H]12`, -68.6% (active).
Under `Cc1cccc(/C=C/c2c(C(=O)/C=C/c3ccccc3)c(C)nc3ccccc23)c1` stands -94.1% (active); under `Cc1ccc(-c2nc(N3CCCNCC3)c3oc(-c4ccc(C)cc4)nc3n2)cc1`, -92.4% (active); under `Cc1sc2nc(NCCc3c[nH]c4ccc(Cl)cc34)[nH]c(=O)c2c1C`, 32.3% (inactive).
The value for `COc1ccc(OC)c(Nc2nnc(-c3ccc(O)c(OC)c3)o2)c1` was 65.1% (inactive); that for `COc1ccccc1NC(=O)N=Nc1c(O)[nH]c2ccccc12` was 97.3% (inactive); that for `Nc1nc2ccccc2c2c1S(=O)(=O)c1ccc(Cl)cc1C2=O` was 11.9% (inactive).
As to `Nc1n[nH]c2cccc(C#Cc3cccc(C(=O)Nc4cc(C(F)(F)F)cc(C(F)(F)F)c4)c3)c12`, the growth is 84% (inactive).
The value for `CS(=O)(=O)Nc1cc(-c2ccc3ncnc(Nc4ccc5c(cnn5Cc5ccc(F)cc5)c4)c3c2)cnc1Cl` was 37.2% (inactive); that for `Fc1cc2c(cc1Cl)N(c1ncnc3ccc(-c4ccc5n[nH]nc5c4)cc13)CC2` was 86.9% (inactive); that for `CCN1C(=S)N(c2ccccc2)C2NC(=S)N(/N=C/C=C/c3ccccc3OC)C21` (stereo unspecified) was 3.1% (active).
Under `O=c1c2cccc3c(N4CCCC4)ccc(c32)c2nc3ccccc3n12` stands 64.7% (inactive); under `OB1OCc2cc(/C=C/c3cccc(C(F)(F)F)c3)ccc21`, 0.414% (active); under `O=C(/C=C/c1ccccc1)Nc1ncc(Cc2ccccc2Cl)s1`, 27.2% (inactive).
Under `CN(C)CCNC(=O)c1ccc(-c2nc3ccc4[nH]ncc4c3c3c2C2CCC3C2)cc1` (stereo unspecified) stands 44.8% (inactive).
`COC12C=C/C(=C(/C(=O)OCc3ccncc3)C(=O)CCCCCCCCC3(OC)C=C/C(=C(/C(=O)OCc4ccncc4)C(=O)CCCCCCCC1)O3)O2`: the growth is -50.1% (active).
The value for `O=C(/C=C/c1cccc(Cl)c1)c1cccc(OCCCOc2cccc(C(=O)/C=C/c3cccc(Cl)c3)c2)c1` was 75.5% (inactive).
The value for `CCn1c(SCC(=O)N/N=C(\C)c2ccc(Cl)cc2)nc2c1c(=O)n(C)c(=O)n2C` was 104% (inactive); that for `Cc1ccc(C[P+](c2ccccc2)(c2ccccc2)c2ccccc2)cc1` was 7.54% (active); that for `Clc1ccc2c(NC3CCC(N4CCOCC4)CC3)ccnc2c1` (stereo unspecified) was 81.1% (inactive).
Under `Cc1ccc(C2=Nc3c(N)ncnc3NC(c3cccc(Nc4ccnc5cc(C(F)(F)F)ccc45)c3)C2)cc1` (stereo unspecified) stands 31.1% (inactive); under `COc1ccc(-c2noc(C(=O)O)c2-c2cc(OC)c(OC)c(OC)c2)cc1`, 24.6% (inactive); under `CCOC(=O)c1nn(-c2ccc(S(N)(=O)=O)cc2)c2nc(C)cc(=O)n12`, 99% (inactive).
As to `CCSC(SCC)c1ccc(Cl)cc1`, the growth was 102% (inactive).
Under `CSc1nc2ccccc2cc1/C=C1/C=C(c2ccccc2)NC1=O` stands 78.8% (inactive); under `COC1/C=C/OC2(C)Oc3c(C)c(O)c4c(O)c(c(/C=N/Nc5ccc([N+](=O)[O-])cc5[N+](=O)[O-])c(O)c4c3C2=O)NC(=O)C(C)=C/C=C/C(C)C(O)C(C)C(O)C(C)C(OC(C)=O)C1C` (stereo unspecified), -31.9% (active).
The value for `O=C1C(Cl)=C(Nc2ccc(S(=O)(=O)N3CCOCC3)cc2)C(=O)c2ccccc21` was 44.6% (inactive); that for `c1csc(-c2ccc(CNc3c4ccccc4nc4ccccc34)cc2)c1` was -72.7% (active); that for `Nc1ncc(-c2ccc3ncnc(Nc4cccc(Cl)c4)c3c2)cn1` was 43.6% (inactive).
Under `CCOC(=O)C#Cc1c(C(=O)OCC)nnn1Cc1ccc([N+](=O)[O-])cc1` stands 96.5% (inactive); under `O=C(CSc1nc2ccc([N+](=O)[O-])cc2[nH]1)Nc1ccc([N+](=O)[O-])cc1`, 13.7% (inactive).
With `CC(C)(Sc1cc(C(C)(C)C)c(OC(=O)CCCC(=O)O)c(C(C)(C)C)c1)Sc1cc(C(C)(C)C)c(OC(=O)CCCC(=O)O)c(C(C)(C)C)c1`, the growth was 14.4% (inactive).
On to `O=C(N(c1ccccc1)c1ccccc1)n1cc(I)c2nc(Cl)nc(Cl)c21`, for which the growth is 24.2% (inactive).
Under `NC(=O)CSc1oc(-c2ccccc2)nc1S(=O)(=O)c1ccc(Br)cc1` stands 54.6% (inactive).
